Vif-A3G inh – Vif-A3G binding inhibition; Potency, µM (series often up to 46.1 µM), for inactives: top-dose activity, negative = active, actives largely listed as inhibitors; Q9HC16; HeLa A3G-eYFP + Vif (tagged APOBEC3G with the HIV-1 protein that degrades it), YFP fluorescence, overnight; actives 0.076% (n = 410,000); also: potency is read from the fitted curve at half-maximal effect; % is scaled to controls: 0 for no effect and ±100 for the full control effect; nearly all actives have a fitted effect of over 60% in size
Target sequence (Q9HC16 whole entry, looked up): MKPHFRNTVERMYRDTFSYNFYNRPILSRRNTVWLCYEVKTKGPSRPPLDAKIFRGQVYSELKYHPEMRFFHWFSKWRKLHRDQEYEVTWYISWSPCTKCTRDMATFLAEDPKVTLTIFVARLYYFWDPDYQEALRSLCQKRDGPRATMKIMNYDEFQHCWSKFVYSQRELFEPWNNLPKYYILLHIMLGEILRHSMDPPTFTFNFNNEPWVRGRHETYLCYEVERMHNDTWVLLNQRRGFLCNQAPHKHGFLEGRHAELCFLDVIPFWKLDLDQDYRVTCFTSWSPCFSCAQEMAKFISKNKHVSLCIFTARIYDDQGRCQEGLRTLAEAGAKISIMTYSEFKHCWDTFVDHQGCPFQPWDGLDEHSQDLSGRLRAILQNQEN
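Read-out is eYFP fluorescence (Ex 488/Em 500-530) from Vif-expressing HeLa A3G-eYFP cells; more signal means A3G escaped Vif-mediated degradation. Cells plated overnight, compound pinned in, incubated overnight at 37 deg C.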
GCN5L2 inh – blocks human GCN5L2 histone acetyltransferase; Q92830; GCN5L2 HAT assay, ThioGlo1 CoA-SH fluorescence; Potency, µM (doses to about 58.9 µM), for inactives: top-dose activity change, negative = inhibition, actives largely listed as inhibitors; actives 0.21% (n = 390,000); also: potency is read from the fitted curve at half-maximal effect; % is scaled to controls: 0 for no effect and ±100 for the full control effect
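Fluorescence readout, Ex340nm/Em540nm: ThioGlo1 (50uM final) reacts with free CoA thiol released as 20nM GCN5L2 acetylates H3(1-25) peptide (75uM) using acetyl-CoA (70uM). Compound and enzyme sat 15 min beforehand; 20 min room-temperature reaction.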
Vif-APOBEC3F blk – inhibitors of Vif-A3F interaction; HeLa A3F-eYFP + Vif (tagged APOBEC3F with the HIV-1 protein that degrades it), YFP fluorescence increase; Potency, µM (doses to about 46.1 µM), inactives show top-dose activity, negative = active; actives 0.2% (n = 390,000); AID 602313; also: potency is read from the fitted curve at half-maximal effect; % of control where 0% means no effect; nearly all actives have a fitted effect of over 65% in size
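Fluorescence increase (Ex 488/Em 500-530) after overnight compound treatment at 37 deg C flags inhibition of Vif-driven A3F-eYFP loss in stable HeLa A3F-eYFP/Vif cells seeded overnight beforehand.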
PKM2 activator – activators of human pyruvate kinase M2; AID 1631; purified PKM2, Kinase-Glo ATP luminescence, activation; response scale: 0% is enzyme alone, no compound; actives 0.34% (n = 260,000); P14618; Potency, µM (titrated, usually from 57.5 µM), inactives show at the top dose activation, most hits filed as activators; also: potency is read from the fitted curve at half-maximal effect; % is scaled to controls: 0 for no effect and ±100 for the full control effect; nearly all actives have a fitted effect of over 55% in size
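hPK-M2, >95% pure; 0.1 mM ADP / 0.5 mM PEP final; imidazole pH7.2 buffer w/ 7 mM MgCl2, 50 mM KCl; 1 h RT; Kinase-Glo lum. Intermediate enzyme activity for dual inhibitor/activator qHTS.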
IL-2 act – activates IL-2 in a cell-based reporter assay | actives 0.065% (n = 360,000) | activation, % (series mostly up to about 46 µM) | IL-2 activation reporter assay, cell-based qHTS; stimulated with anti-CD3/CD4/CD28 beads; in transgenic mouse T cells | AID 652025; in the data active = activation above about 50%; inconclusive = mostly about 30% to 49%; also: 0% is about no effect
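Unstimulated transgenic mouse T cells preincubated 60 min with compound, then stimulated with anti-CD3/anti-CD4-coated beads plus anti-CD28 for 18 h at 37 degrees C. IL-2 response read as EGFP and DsRed fluorescence by plate cytometry.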
RGS12 GoLoco inh – RGS12 GoLoco-Gai1 interaction inhibition; P63096; Gai1:RGS12 GoLoco peptide FP, rhodamine, 10 min; Potency, µM (titrated, usually from 61.6 µM), for the others: at the top dose activity, negative = inhibition, usual class: inhibitors; actives 0.44% (n = 230,000); AID 880; active = well fitted inhibition curve with a large enough effect, not every such curve was filed as active; inactive = no such curve, though single readings can be large or run the other way; also: potency is read from the fitted curve at half-maximal effect; % is scaled to controls: 0 for no effect and ±100 for the full control effect; nearly all actives have a fitted effect of over 30% in size
Target sequence (P63096 whole entry, looked up): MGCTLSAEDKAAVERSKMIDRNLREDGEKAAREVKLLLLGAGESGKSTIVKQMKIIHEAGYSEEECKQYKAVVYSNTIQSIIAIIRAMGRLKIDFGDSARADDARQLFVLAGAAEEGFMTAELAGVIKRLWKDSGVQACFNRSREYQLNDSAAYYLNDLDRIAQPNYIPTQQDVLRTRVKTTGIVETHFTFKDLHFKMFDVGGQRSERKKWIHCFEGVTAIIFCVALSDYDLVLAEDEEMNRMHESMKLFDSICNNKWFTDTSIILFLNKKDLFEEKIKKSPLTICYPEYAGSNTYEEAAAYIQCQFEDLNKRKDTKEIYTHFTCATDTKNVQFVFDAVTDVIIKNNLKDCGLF
* hit, by the source's call; ? = inconclusive; nt = no result shown; ! = not confirmed by another sample; [ ] = dose if it differs, or a comment. A selection: hits, their analogues and other compounds. The true share with any hit is near 0.77%. Unless noted, calls follow the shape of the dose curve; as a rule, active = well fitted curve in the direction sought with a large enough effect; inconclusive = small, poorly fitted or top-dose-only effect, or another doubt; inactive = no such curve, though single readings can be large; an effect the other way counts as inactive or inconclusive.

SMILES	Vif-A3G inh	GCN5L2 inh	Vif-APOBEC3F blk	PKM2 activator	IL-2 act	RGS12 GoLoco inh
COc1ccc(N=Nc2nc3cc(Br)c(Br)cc3n2C)c(OC)c1	-7%	3%	?	11%	1	1.6µM*
C[n+]1ccc(C(=O)N/N=C/c2ccco2)cc1	2%	-5%	-8%	-4%	0	0.89µM*
O=C(NCCCC1CCCC1)C1CCC(=O)N(Cc2ccccc2F)C1 (centres undefined)	0%	nt	5%	nt	-4	nt
C=CC[C@@H](CC(=O)N[C@@H](CO)Cc1ccccc1)C(=O)N[C@@H](C)COC(=O)[C@@H](CC=C)Cc1ccc(F)cc1	1%	-6%	1%	nt	-1	nt
O=c1c(O)cccc2cc(O)c(O)c(O)c12	-1%	?	-34%	?	0	4µM*!
Fc1cccc(CSc2nc3ncccc3[nH]2)c1	0%	-6%	-1%	1%	0	-1%
CCn1c(O)c(C=Nc2ccccc2)sc1=S	-8%	-8%	-19%	-1%	4	18%
CC(=O)C(Cc1ccccc1)(Cc1ccccc1)C(C)=O	1%	-12%	-3%	0%	6	nt
O=c1cc(O)n(C2CCCCCC2)c(=O)[nH]1	-6%	9%	-14%	nt	-1	nt
COc1ccccc1COc1ccc2c(C)c(CCC(=O)O)c(=O)oc2c1C	-2%	11%	-9%	nt	-1	nt
O=C1/C(=C/c2c[nH]c3ccccc23)CCC/C1=C\c1c[nH]c2ccccc12	?	-12%	22µM*	25%	8	51%
CCOC(=O)C1CCN(C(=O)c2ccc(SC)cc2OC)CC1	-1%	0%	8%	1%	0	-12%
O=C(NCCOc1ccccc1)c1cccc2c1C(=O)c1ccc(Cl)cc1S2(=O)=O	0%	-6%	-1%	nt	-3	nt
CCSc1nnc(NC(=O)CC(C)C)s1	0%	-9%	2%	-1%	0	-8%
CN1C(=O)/C(=C/c2ccc(OC(=O)c3ccco3)cc2)SC1=S	-2%	1%	?	nt	56*	nt
CCOC(=O)Nc1sc2c(c1C(N)=O)CCC(C)C2 (centres undefined)	0%	-4%	2%	-5%	1	8%
O=C(CSc1nnc(-c2ccc(O)cc2)o1)Nc1ccc2c(c1)OCCO2	-8%	1%	-10%	-1%	0	-2%
COc1cc2c(cc1OC)CN(C(=O)Cn1ccccc1=O)CC2	2%	-15%	-3%	1%	0	nt
O=C1S/C(=C/c2ccc(N3CCOCC3)o2)C(=O)N1Cc1ccc(F)cc1	?	0%	?	2µM*	8	-7%
Cc1noc(C)c1CSc1nc2ccccc2c(=O)n1-c1ccccc1	3.5µM*	-9%	-1%	0%	-1	3%
COc1ccccc1N1CCN(C(=O)CSc2nc(-c3ccccc3)cc(=O)[nH]2)CC1	-6%	-5%	0%	-2%	0	9%
CCOC(=S)SCC(=O)Nc1nc(C)c(C)s1	?	?	-13%	-1%	-1	-1%
C=CCc1c(C)nc(SCCC)[nH]c1=O	1%	-1%	-5%	-4%	0	6%
O=C(O)c1cccc([N+](=O)[O-])c1	nt	nt	nt	nt	nt	0.4µM*
c1ccc2n[nH]nc2c1	0%	nt	0%	nt	-2	16µM*
SMILES	Vif-A3G inh	GCN5L2 inh	Vif-APOBEC3F blk	PKM2 activator	IL-2 act	RGS12 GoLoco inh
COCCn1c(COc2cccc(OC)c2)nnc1SCC(=O)NC1CCCC1	3%	-5%	15%	-11%	1	nt
N#C/C(=C\C=C\c1ccccc1)c1nc(-c2ccc3c(c2)OCO3)cs1	0%	-3%	?	11%	95*	2%
Cc1[nH]c2ccccc2c1/C=C/c1c[nH]c2ccccc12	0%	nt	nt	nt	nt	nt
CCOC(=O)C1=C(O)/C(=C/c2cn(CC(=O)N3CCCC3)c3ccccc23)SC1=Nc1ccccc1	-24%	-8%	?	-4%	219*	9%
O=C1c2ccccc2C(=O)c2c(NC(=O)c3ccc4c5c(ncnc35)-c3ccccc3C4=O)cccc21	nt	nt	nt	nt	nt	2%[14.2 µM]
COc1ccc2nc(SC)c(C#N)cc2c1	1%	-3%	-4%	2%	-2	38%
C(=NN=Cc1c[nH]c2ccccc12)c1c[nH]c2ccccc12	-3%	nt	0%	nt	4	nt
N#CC(C(=O)OC1CCCCC1)c1nc2ccccc2nc1N1CCOCC1 (centres undefined)	?	24%	-5%	0%	70*	8%
Cn1c(=O)c2[nH]c(C3CC=CCC3)nc2n(C)c1=O (centres undefined)	-2%	nt	-11%	nt	0	nt
Cc1cc2c(cc1S(=O)(=O)Nc1cccc(Cl)c1C)n(C)c(=O)c(=O)n2C	-1%	-10%	-9%	nt	nt	nt
COc1ccc(-c2ccc3c(c2)S(=O)(=O)c2cccc(C(=O)NCCOc4ccccc4)c2C3=O)cc1OC	11µM*	-5%	?	nt	23	nt
O=C(CSc1nnc(-c2ccco2)o1)N1CCCCC1	-1%	-1%	0%	nt	-1	nt
CC(C)c1nnc(SCC(=O)N2CCc3ccccc32)n1C	-7%	1%	-16%	0%	0	9%
COc1ccc(C)cc1S(=O)(=O)NCC(c1cccnc1)N1CCc2ccccc2C1 (centres undefined)	-4%	-1%	0%	11µM*	-4	nt
O=C(Nc1ccc([N+](=O)[O-])cc1)C(Cc1ccccc1)N1C(=O)c2cccc3cccc(c23)C1=O (centres undefined)	10µM*	0%	?	-8%	160*	36%
Cc1ccc2ccc(C)[n+](CCCS(=O)(=O)[O-])c2c1	-2%	-18%	-5%	-5%	0	7.9µM*
Cc1nn(CC(=O)c2ccc(Br)s2)c(C)c1[N+](=O)[O-]	-19%	1%	?	-11%	1	83%
COc1ccc2oc(=Nc3ccccc3)c(-c3nc4ccccc4[nH]3)cc2c1	-28%	0%	11µM*	0%	0	-2%
C=C1c2cccc(O)c2C(=O)C2C(=O)[C@]3(O)C(=O)C(C(N)=O)C(=O)[C@@H](N(C)C)[C@@H]3[C@@H](O)[C@H]12 (some centres undefined)	5%	7.9µM*	-2%	nt	0	nt
Cc1cc(NC(=O)CSc2nc3c(c(=O)n(C)c(=O)n3C)n2C(C)C)no1	-2%	-6%	1%	28µM*	-2	7%

Screens from PubChem.
